Here are results for 40 compounds from PubChem BioAssay (NCATS).

Records with an inconclusive call do not appear. Calls of active or inactive are those of the source. Calls come from the whole dose curve; as a rule, active = well fitted inhibition curve with a large enough effect; inconclusive = small, poorly fitted or top-dose-only effect; inactive = no such curve, though single readings can be large or run the other way.
% is set by controls: 0 for no effect and ±100 for the full control effect; potency is the fitted concentration of half-maximal effect.

The target of the assay is N-terminal Xaa-Pro-Lys N-methyltransferase 1 (Homo sapiens) (UniProt Q9BV86). Nature of the assay: qHTS Assay for Inhibitors of N-terminal methyltransferase 1 (NTMT1): LOPAC validation of the NTMT1 SAHH-coupled ThioGlo3 Assay (AID 1347143).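 Note: SAH from peptide methylation measured as thiol fluorescence via SAHH coupling and ThioGlo3; nearly all actives have a fitted effect of over 70% in size.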 The conditions noted are these: recombinant NTMT1, SAHH-coupled ThioGlo3 fluorescence; series mostly up to 114 µM; activity change, negative = inhibition: at the top concentration. From the text: Assay Submitter (PI): Rong Huang Ph.D, Purdue University, West Lafayette, IN 47907 The N-terminal methytransferase 1 is the first methyltransferase that methylates protein alpha-N-amines and plays an important role in regulating cell mitosis, chromatin interactions and DNA repair. It is observed to be over-expressed in various cancer patient tissues like malignant melanoma and colorectal cancer tissues. Knockdown of NTMT1 in cancer cells causes cell mitotic defects and enhances sensitivity to DNA damaging chemotherapeutics. […] These critical cellular processes in which NTMT1 is implicated, coupled with emerging links to cellular dysfunction, strengthen the inference that NTMT1 is a compelling novel anticancer target. Progress have been made in understanding the molecular properties of NTMT1 and the biological consequences of protein alpha-N-terminal methylation, but there are no specific small molecule probes available for NTMT1 to fully characterize its MTase activity. To address this unmet need, a panel of assay is created and established to enable quantitative high-throughput screening (qHTS) for novel, potent, and selective small molecule NTMT1 inhibitors. Two orthogonal qHTS that use different reagents (ThioGlo vs. MTaseGlo) are developed for primary robotic screening against the NCATS chemical library of more than 400,000 small molecules. Identified inhibitors are reacquired, validated, and further characterized. […] A pilot screen against the LOPAC library of 1280 compounds is carried out to assess performance of the optimized qHTS in 1536-well plate format. Early Translation Branch (ETB) National Center for Advancing Translational Sciences (NCATS) National Institute of Health (NIH)
Chain of N-terminal Xaa-Pro-Lys N-methyltransferase 1 (Homo sapiens) (Q9BV86 whole entry, looked up): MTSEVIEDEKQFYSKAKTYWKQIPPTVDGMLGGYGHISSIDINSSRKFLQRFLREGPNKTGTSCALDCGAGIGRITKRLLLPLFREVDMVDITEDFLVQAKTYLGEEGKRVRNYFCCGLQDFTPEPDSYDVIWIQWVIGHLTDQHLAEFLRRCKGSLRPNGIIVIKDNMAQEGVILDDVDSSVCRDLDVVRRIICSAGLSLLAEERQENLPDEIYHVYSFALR
Materials: NTMT1 enzyme, substrate SPKRIA, control peptide RCC1-6 is provided by the Huang laboratory. ThioGlo3 Assay: In brief, 125nM NTMT1 enzyme was dispensed into a 1536-well assay plate with Aurora Discovery BioRAPTR Flying Reagent Dispenser (FRD, Beckton-Dickenson). Compounds (at various concentration) or 1uM RCC1-6 (SPKRIA) control were transferred to the assay plate using the Kalypsys 1536-pintool apparatus. After 1 min of room temperature incubation, 1uL of substrate (100uM SAM, 10uM SAHH, 15uM ThioGlo3) was added to the wells bringing the final assay volume to 4uL. Initial (background) fluorescence readout (EX: 340nm, EM: 450nm) was then detected using the PerkinElmer ViewLux microplate imager and a final fluorescence readout was taken after 30 min of room temperature incubation. The data was normalized to the background fluorescence.
(In qHTS, concentration-response curves come from the screen itself.)
For `CNC1(C)C2CCC(C2)C1(C)C` (stereo not given), the “activity change, negative = inhibition” value is 0.737% (inactive).

With `CCN(CC)CCNC(=O)c1ccc(NC(C)=O)cc1`, the “activity change, negative = inhibition” value was -8.94% (inactive).

Regarding `C[C@@H](O)[C@H]1C(=O)N2C(C(=O)O)=C(SCCN=CN)C[C@H]12`, the “activity change, negative = inhibition” value was 18.2% (inactive).

For the compound `Cc1nnc(SCC2=C(C(=O)O)N3C(=O)[C@@H](NC(=O)Cn4cnnn4)[C@H]3SC2)s1`, the Potency is 50.1 µM (active).

Turning to `CC(C)[N+](C)(CCOC(=O)C1c2ccccc2Oc2ccccc21)C(C)C`, the “activity change, negative = inhibition” value is -18.4% (inactive).

Take `CN1CCN(C2=Nc3ccccc3Oc3ccc(Cl)cc32)CC1`: the “activity change, negative = inhibition” value was -27.5% (inactive).

With `CC(C)(C)c1ccc(C(=O)CCCN2CCC(OC(c3ccccc3)c3ccccc3)CC2)cc1`, the “activity change, negative = inhibition” value is 14.7% (inactive).

As for `NC(=O)c1cn(Cc2c(F)cccc2F)nn1`, the “activity change, negative = inhibition” value is -10.1% (inactive).

Take `COCCOC(=O)C1=C(C)NC(C)=C(C(=O)OC(C)C)C1c1cccc([N+](=O)[O-])c1` (stereo not given): the “activity change, negative = inhibition” value was -10.6% (inactive).

In the case of `CC(C)COCC(CN(Cc1ccccc1)c1ccccc1)N1CCCC1` (stereo not given), the Potency is 50.1 µM (active).

With `CCOC(=O)C1=C(C)NC(C)=C(C(=O)OC)C1c1cccc(Cl)c1Cl` (stereo not given), the Potency is 56.2 µM (active).

Take `N[C@@H](COP(=O)(O)O)C(=O)O`: the “activity change, negative = inhibition” value was -13.4% (inactive).

For the compound `COC(=O)[C@H]1[C@H]2C[C@@H]3c4[nH]c5cc(OC)ccc5c4CCN3C[C@H]2C[C@@H](OC(=O)c2cc(OC)c(OC)c(OC)c2)[C@@H]1OC`, the Potency was 56.2 µM (active).

`CNCCC(Oc1ccccc1OC)c1ccccc1` (stereo not given): the “activity change, negative = inhibition” value was -11.8% (inactive).

With `CC(C(=O)O)c1ccc(CC2CCCC2=O)cc1` (stereo not given), the “activity change, negative = inhibition” value is -12.7% (inactive).

Consider `O=c1[nH]c(=O)n([C@H]2C[C@H](O)[C@@H](CO)O2)cc1Br`, for which the “activity change, negative = inhibition” value was -0.766% (inactive).

As to `OC(CCN1CCCCC1)(c1ccccc1)C1CCCCC1` (stereo not given), the “activity change, negative = inhibition” value was -12.7% (inactive).

Take `C[n+]1cc2c3c(ccc2c2ccc4cc5c(cc4c21)OCO5)OCO3`: the Potency was 44.7 µM (active).

As to `Brc1c(NC2=NCCN2)ccc2nccnc12`, the Potency was 50.1 µM (active).

Turning to `O=C(CCNNC(=O)c1ccncc1)NCc1ccccc1`, the “activity change, negative = inhibition” value is -13% (inactive).

Turning to `C[C@]12CCC(=O)C=C1CC[C@@H]1[C@@H]2C(=O)C[C@@]2(C)[C@H]1CC[C@]2(O)C(=O)CO`, the “activity change, negative = inhibition” value was -16.3% (inactive).

With `CN1C(=O)CC[C@H]1c1cccnc1`, the “activity change, negative = inhibition” value is 66.2% (inactive).

As for `CN(C)C(=O)Oc1cccc([N+](C)(C)C)c1`, the “activity change, negative = inhibition” value was -6% (inactive).

Consider `CN(C)CCN(Cc1cccs1)c1ccccn1`, for which the “activity change, negative = inhibition” value was -11.2% (inactive).

On to `CCN(CC)CCNC(=O)c1cc(S(C)(=O)=O)ccc1OC`, for which the “activity change, negative = inhibition” value was -7.87% (inactive).

Consider `CCCN(CCC)CCc1cccc2c1CC(=O)N2`, for which the “activity change, negative = inhibition” value is -10.4% (inactive).

As for `CN(C)[C@@H]1C(=O)C(C(N)=O)=C(O)[C@@]2(O)C(=O)C3=C(O)c4c(O)ccc(Cl)c4[C@@H](O)[C@H]3C[C@@H]12`, the Potency is 56.2 µM (active).

`O=C(O)CP(=O)(O)O`: the “activity change, negative = inhibition” value is -23.3% (inactive).

For `NC1=NCC2c3ccccc3Cc3ccccc3N12` (stereo not given), the “activity change, negative = inhibition” value is -21.8% (inactive).

Turning to `COc1ccc([C@@H]2Sc3ccccc3N(CCN(C)C)C(=O)[C@@H]2OC(C)=O)cc1`, the “activity change, negative = inhibition” value was -3.9% (inactive).

As for `c1ccc2c(c1)CCCC2C1=NCCN1` (stereo not given), the “activity change, negative = inhibition” value is -15.8% (inactive).

For `CC(=O)OC(C)C[N+](C)(C)C` (stereo not given), the “activity change, negative = inhibition” value was -9.83% (inactive).

As for `CN(C)C(=O)Oc1ccc[n+](C)c1`, the “activity change, negative = inhibition” value is -15.8% (inactive).

As to `CCCCCCCC/C=C\CCCCCCCC(=O)NCc1ccc(O)c(OC)c1`, the “activity change, negative = inhibition” value was 0.332% (inactive).

As to `CCCC(C(=O)OCCN(CC)CC)(c1ccccc1)c1ccccc1`, the “activity change, negative = inhibition” value was -21.1% (inactive).

As to `O=C1NCN(c2ccccc2)C12CCN(CCCC(c1ccc(F)cc1)c1ccc(F)cc1)CC2`, the “activity change, negative = inhibition” value is -15.9% (inactive).

Consider `NC(N)=N/N=C/c1c(Cl)cccc1Cl`, for which the “activity change, negative = inhibition” value is -18% (inactive).

For the compound `CCCN1C[C@H](CSC)C[C@@H]2c3cccc4[nH]cc(c34)C[C@H]21`, the “activity change, negative = inhibition” value is -21.9% (inactive).

For `NS(=O)(=O)c1cc2c(cc1Cl)NC(C1CC3C=CC1C3)NS2(=O)=O` (stereo not given), the “activity change, negative = inhibition” value was 14.3% (inactive).

As to `CCN1CCc2nc(N)oc2CC1`, the Potency is 56.2 µM (active).
